# Shown are actives, neighbours in structure and some others; about 9% of the full set was active somewhere.
# Lamin A splicing: LMNA splicing modulation; HeLa LMNA splicing GFP/RFP minigene ratio, 48 h; Potency, µM (series often up to 46.1 µM), for the others: at the highest dose ratio change, negative = inhibition, actives largely listed as inhibitors; 200,000 tested, 0.01% active; active = well fitted inhibition curve with a large enough effect in the signal ratio, with a control signal flat, not every such curve was filed as active; inconclusive = small, poorly fitted or top-dose-only effect, or effect the other way, or a change in a side signal; the % refers to the signal ratio; note: % is set by controls: 0 for no effect and ±100 for the full control effect
#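 S3 HeLa stable clones carrying a lamin A-EGFP splicing minigene plus DsRed2 were seeded at 600 cells/well in Opti-MEM with 2% FBS, pin-dosed and incubated 48 h at 37°C. Acumen cytometry (488 nm) gave the GFP/RFP total-intensity ratio.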
# HTT aggregate: mutant huntingtin aggregation inhibition. PC12 HttQ103-GFP aggregates, Acumen cytometry, 40 h. Potency, µM (top dose mostly 46.1 µM), for inactives: at the highest dose activity change, negative = inhibition, most hits filed as inhibitors. 220,000 tested, 1.1% active; note: % is set by controls: 0 for no effect and ±100 for the full control effect; nearly all actives have a fitted effect of over 60% in size
#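 Aggregates are detected as GFP objects 1–25 µm with signal 6 STDEV over background in lysates of induced PC12 cells. These carry Huntingtin exon 1 with 103 glutamines fused to GFP under an ecdysone promoter; compounds titrated.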
# ALDH1A1 inh: inhibitors of human aldehyde dehydrogenase 1A1 | Potency, µM (titrated, usually from 75.3 µM), for inactives: top-dose activity, negative = inhibition, most hits filed as inhibitors | Purified ALDH1A1, NADH fluorescence, propionaldehyde substrate | P00352 | 220,000 tested, 7.3% active | AID 1030; active = well fitted inhibition curve with a large enough effect, not every such curve was filed as active; inconclusive = small, poorly fitted or top-dose-only effect, or another doubt; inactive = no such curve, though single readings can be large or run the other way;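 note: plate controls were no enzyme wells and a reference inhibitor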
# Target sequence (P00352 whole entry, looked up): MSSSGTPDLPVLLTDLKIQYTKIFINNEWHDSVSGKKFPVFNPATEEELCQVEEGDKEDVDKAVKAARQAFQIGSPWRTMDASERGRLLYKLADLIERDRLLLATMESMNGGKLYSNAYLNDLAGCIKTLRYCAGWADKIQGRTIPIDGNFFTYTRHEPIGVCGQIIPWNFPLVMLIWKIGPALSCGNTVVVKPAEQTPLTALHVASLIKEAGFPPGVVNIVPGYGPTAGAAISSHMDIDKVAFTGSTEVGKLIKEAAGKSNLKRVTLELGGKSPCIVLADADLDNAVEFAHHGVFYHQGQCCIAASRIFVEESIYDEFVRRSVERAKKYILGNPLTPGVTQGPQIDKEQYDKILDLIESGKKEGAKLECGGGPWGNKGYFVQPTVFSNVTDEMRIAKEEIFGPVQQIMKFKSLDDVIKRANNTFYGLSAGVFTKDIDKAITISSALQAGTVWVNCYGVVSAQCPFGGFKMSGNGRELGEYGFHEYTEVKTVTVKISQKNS
# HTT ATP protect: Huntington cell model cytoprotection by ATP luminescence. Potency, µM (series often up to 56.4 µM), for the others: cytoprotection (ATP increase), hits mostly activators. AID 1471. PC12 HTT-Q103 induced, cytoprotection, ATP luminescence, 40 h. 230,000 tested, 0.14% active; note: % of control where 0% means no effect; nearly all actives have a fitted effect of over 45% in size
#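 Cells were plated at 1500 per well in phenol red-free DMEM with 5% equine and 5% calf serum. Tebufenozide (100 nM final) and compounds were added, then ATPlite reagent, and luminescence was read.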
# HPGD block: blocks human HPGD enzyme activity; purified HPGD, NADH fluorescence kinetic, PGE2 substrate; 150,000 tested, 4.3% active; P15428; Potency, µM, for inactives: top-dose activity change, negative = inhibition, hits mostly inhibitors; AID 894; active = well fitted inhibition curve with a large enough effect, not every such curve was filed as active; inconclusive = small, poorly fitted or top-dose-only effect, or another doubt; inactive = no such curve, though single readings can be large or run the other way; note: % is set by controls: 0 for no effect and ±100 for the full control effect
# Target sequence (P15428 whole entry, looked up): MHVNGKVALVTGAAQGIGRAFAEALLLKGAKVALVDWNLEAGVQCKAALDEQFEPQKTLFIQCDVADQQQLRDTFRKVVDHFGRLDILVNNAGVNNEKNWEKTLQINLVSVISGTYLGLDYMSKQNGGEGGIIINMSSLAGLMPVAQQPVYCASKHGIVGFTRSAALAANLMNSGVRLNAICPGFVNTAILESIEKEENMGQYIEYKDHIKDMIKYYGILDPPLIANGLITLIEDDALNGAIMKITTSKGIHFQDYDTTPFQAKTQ
#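 NADH formation kinetics: reaction with 30 uM PGE2 and 1 mM NAD+ (final), 20 nM enzyme, Tris-HCl pH 8 with Tween 20, after 15 min compound preincubation at room temperature. Fluorescence change, last versus first of five reads.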
# KinaseGlo FLuc: counter-screen: inhibitors of Kinase-Glo firefly luciferase. Potency, µM (top dose mostly 38.3 µM), inactives show top-dose activity change, negative = inhibition, most hits filed as inhibitors. AID 1379. Q27757. Kinase-Glo luciferase, ATP luminescence, 8 min. 200,000 tested, 0.28% active; note: % is set by controls: 0 for no effect and ±100 for the full control effect; nearly all actives have a fitted effect of over 60% in size
#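 Compounds were added to a substrate mix at pH 7.2 (50 mM imidazole, 10 uM ATP, within the enzyme's linear range), followed by Kinase-Glo detection reagent; luminescence was measured after 8 minutes at ambient temperature.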
# Numbers without * were called inactive; ? = inconclusive; / = no result shown; [ ] = remark or other dose. Unless noted, calls come from the whole dose curve; as a rule, active = well fitted curve in the direction sought with a large enough effect; inconclusive = small, poorly fitted or top-dose-only effect, or another doubt; inactive = no such curve, though single readings can be large; an effect the other way counts as inactive or inconclusive. Potency is the fitted concentration of half-maximal effect.
SMILES,Lamin A splicing,HTT aggregate,ALDH1A1 inh,HTT ATP protect,HPGD block,KinaseGlo FLuc
COc1ccc2cc(C3(C)NC(=O)NC3=O)ccc2c1 (centres undefined),?,6%,9%,1%[10 µM],-5%,-3%
O=C(Nc1ccccc1)c1ccc(S(=O)(=O)N2CCCCC2)cc1,?,-26%,-2%,11%[10 µM],-13%,2%
O=C(CNC(=O)c1ccccc1)N/N=C/c1cc(Br)ccc1O,?,3.2µM*,8%,/,-10%,0%
O=C(NCC1CCCO1)c1ccc(COCC(F)(F)C(F)F)cc1 (centres undefined),8%,-8%,-1%,19%[10 µM],14µM*,4%
On1c2c(c3c4nonc4ccc31)CCCC2,-3%,-22%,32µM*,8%[10 µM],16µM*,0%
O=C1CSC(c2cn(-c3ccccc3)nc2-c2cc3ccccc3o2)N1Cc1ccccc1 (centres undefined),1%,-1%[9.22 µM],?,4%,?,1%
CN(CC(=O)N1CCCCC1)S(=O)(=O)c1ccc(Cl)cc1,/,29%,-3%,0%,/,-2%
Cn1cc(CN2CCc3c([nH]c4ccccc34)C2C2CCCCC2)cn1 (centres undefined),-1%[46 µM],15%[9.22 µM],13µM*,2%[10 µM],/,-3%
CCCC(c1nnnn1Cc1ccco1)N1CCN(C(=O)c2ccco2)CC1 (centres undefined),-3%,8%,13µM*,-28%[10 µM],-10%,-1%
CN(C)Cc1ccccc1-c1ccc2ncnc(NCc3ccccc3)c2c1,-17%,/,-1%,-15%,-15%,0%
CCOC(=O)C1CCN(C(=O)Cc2cccs2)CC1,0%,-16%,-2%,5%[0.074 µM],-2%,-3%
O=C(COc1ccccc1Cl)NC(=S)Nc1ccc(CN2CCOCC2)cc1,9%,-8%,-1%,/,25µM*,8%
Cc1cc2oc3c(c(=O)c2cc1C)C(c1ccc(F)cc1)N(CCCN1CCOCC1)C3=O (centres undefined),2%,?,7.1µM*,-18%[10 µM],-18%,0%
Cc1ccc2nc(SCC(=O)c3cc(C)n(C)c3C)[nH]c2c1,-2%,4%,?,-7%,-16%,-4%
Cc1ccc(C(=O)c2coc3cc([N+](=O)[O-])c(O)c([N+](=O)[O-])c23)cc1,?,2%,?,6%[1.9 µM],14µM*,-2%
Cc1nc2cnc(Oc3ccccc3)nc2n(CCc2ccccc2)c1=O,/,/,?,-13%,-3%,-1%
CC(c1ccccc1)N1CCN(C(=O)CCl)CC1 (centres undefined),/,-22%,0.45µM*,-22%,/,4%
O=S(=O)(Nc1ccc(N2CCCCC2)cc1)c1ccc(F)cc1F,/,0%[9.22 µM],-13%,-2%[10 µM],/,/
CCC/C(=N/NC(=O)c1ccc2c(c1)OCO2)c1cccs1,-2%,-1%,?,/,16µM*,-13%
CCCN1CN(Cc2ccccc2)CC2=C1CC(C)(C)CC2=O,7%,-3%,7.9µM*,-15%,-19%,-4%
CCCc1cc(C(=O)Nc2sc(C(C)=O)c(C)c2C(=O)OCC)no1,-18%,-4%,25µM*,-1%[10 µM],?,0%
O=C(Nc1ccc(Cl)cc1)C(c1ccccc1)N1CCOCC1 (centres undefined),/,7%,18µM*,-15%,/,-1%
NC(=O)CS(=O)(=O)c1nc2ccccc2n1CC(=O)N1CCCCC1,-16%,-3%,9%,?,-1%,1%
N#Cc1ccc(NC(=O)N2CCC(c3nc4c(nnn4Cc4cccc(Cl)c4)c(=O)[nH]3)CC2)cc1,?,0%,-11%,-9%,14µM*,1%
COC(=O)[C@@H](N)Cc1ccc(O)c(O)c1,?,23%,7%,-144%,-13%,-8%
SMILES,Lamin A splicing,HTT aggregate,ALDH1A1 inh,HTT ATP protect,HPGD block,KinaseGlo FLuc
CC(=O)Nc1ccc(SCC(=O)Nc2cc(C)on2)cc1,?,27%,22µM*,-20%,/,2%
O=C(c1ccc2ccccc2c1)C1CCCN(C(=O)c2noc3c2CCCC3)C1 (centres undefined),/,/,14µM*,/,/,-1%
O=C(NCc1cccc(CNC(=O)C(=O)NCc2ccco2)c1)C(=O)NCc1ccco1,2%[46 µM],23%,0%,3%[10 µM],/,-4%
COc1c(C)cc(C(=O)C2CCCN(C(=O)c3cc(C)nc(C)n3)C2)cc1C (centres undefined),/,-5%[9.22 µM],-5%,-26%[10 µM],/,2%
C/C(=N\NC(=O)c1ccccc1O)c1c(O)cc(C)oc1=O,-8%,-17%,?,-43%,?,-5%
Nn1c(-c2cccc(Br)c2)n[nH]c1=S,1%,-25%,22µM*,8%,-28%,-1%
CCN1CCN(c2nc3sc4c(c3c(=O)n2-c2ccc(OC)cc2)CCCCC4)CC1,-14%,-3%,10µM*,-25%,-14%,0%
N#CC1=C(N)NC(SCc2ccc(F)cc2)=C(C#N)C12CCCCC2,-5%,13µM*,?,-48%,-10%,-2%
CCOC(=O)C1=C(C)NC(=O)NC1c1ccc2c(c1)OCO2 (centres undefined),-2%,22%,-32%,-4%[1.9 µM],-18%,-3%
CCOC(=O)c1cc2sccc2n1CC(=O)N1CCc2ccccc21,?,-4%,-2%,-8%,1%,2%
Cc1cc(C)nc(-n2nc(C)cc2NC(=O)COC(=O)CCC(=O)c2cccs2)n1,-6%,1%,-6%,1%[10 µM],-12%,6%
NC(=S)NNc1cccc(Cl)c1,8%,14%,1.6µM*,17%,-22%,-4%
Cn1nnnc1SCCCNCc1ccc(-c2cccc(Cl)c2)o1,-10%[46 µM],/,/,/,/,/
COc1ccc(S(=O)(=O)Cc2ccc(C(=O)N3CCN(Cc4ccccc4)CC3)o2)cc1,-18%,-2%,13µM*,-8%,-16%,-2%
N#CCCS(=O)(=O)c1nnnn1-c1ccccc1,?,?,0.45µM*,-61%,?,-4%
CCCCCCCCCCCCCCCCCCOCC(O)CO (centres undefined),13%,10%,0%,16%,-6%,0%
CCC(CC)NC(=O)Nc1ccc(F)cc1F,?,-1%[9.22 µM],-2%,-9%[10 µM],/,-2%
CCOc1ccc(NC(=S)N/N=C(\C)Cc2ccc(OC)cc2)cc1,-19%,-2%,-3%,?,?,-4%
COc1ccc(C)cc1C(=O)CCC(=O)Nc1ccccc1N1CCOCC1,8%,13µM*,28µM*,17%[10 µM],-12%,-3%
COc1ccc(-n2c(=O)c3c4c(sc3n(CC(=O)NCc3ccco3)c2=O)CCC4)c(OC)c1,-16%,6%,-12%,1%[10 µM],-9%,4%

# Screening results: PubChem, National Center for Advancing Translational Sciences (NCATS)
